Drawing on PubChem BioAssay (EPA / NIEHS), this text covers outcome and AC50 for 4 compounds.

Structures are written as SMILES. Calls of active or inactive are those of the source. How the source made its calls: active means hit-call score of the fitted dose curve at least 0.9, where 1 is the maximum; inactive means score below 0.9.

Test [1] can be described thus: ATG_M_61_CIS: Attagene CIS-FACTORIAL HepG2 Assay for M61 Transcription Factor (Internal Marker) (AID 2282937). To be noted: HepG2 Attagene CIS-FACTORIAL M61 internal marker reporter; actives raise or lower the signal. The gist of the method:
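Readout is reporter mRNA by RT-PCR, fluorescent primer extension and capillary electrophoresis, with gain or loss fitted relative to DMSO. Transfected HepG2 cells carrying endogenous-TF-driven cis reporters were exposed to chemicals for 24 hours.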

Test [2] can be described thus: ATG_EGR_CIS: Attagene CIS-FACTORIAL HepG2 Assay for human Early Growth Response 1 (EGR1) (AID 2282938). To be noted: HepG2 Attagene CIS-FACTORIAL EGR reporter mRNA; actives raise or lower the signal. The gist of the method: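 After 24 h compound exposure, RNA from reporter-transfected HepG2 cells was reverse-transcribed, PCR-amplified, fluorescently labelled and resolved by capillary electrophoresis. EGR1 reporter transcript changes, up or down, were fitted against DMSO, reflecting endogenous transcription-factor activity.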

The nature of test [3]: ATG_M_19_CIS: Attagene CIS-FACTORIAL HepG2 Assay for M19 Transcription Factor (Internal Marker) (AID 2282939). To be noted: HepG2 Attagene CIS-FACTORIAL M19 internal marker reporter; actives raise or lower the signal. The gist of the method:
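Chemical-treated HepG2 (24 h) with MRTU constructs; reporter transcripts detected by fluorescent RT-PCR fragment analysis on capillary electrophoresis. Internal background marker, DMSO as baseline.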

A short description of test [4]: ATG_ERE_CIS: Attagene CIS-FACTORIAL HepG2 Assay for Estrogen Response Element (ERE) (AID 2282940). To be noted: HepG2 ERE cis-reporter, Attagene RNA transcript; actives raise or lower the signal. The gist of the method:
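Human liver cells (HepG2) bearing transiently transfected, promoter-regulated reporter units were exposed 24 h. Reporter mRNA induction was detected by capillary electrophoresis of labelled RT-PCR products and fitted bidirectionally to DMSO.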

The nature of test [5]: ATG_Ets_CIS: Attagene CIS-FACTORIAL HepG2 Assay for human Erythroblast Transformation Specific (ETS) (AID 2282941). To be noted: HepG2 ETS cis-reporter transcription, actives raise or lower the signal. The gist of the method:
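Endogenous transcription factor activity read as reporter mRNA via RT-PCR and capillary electrophoresis, with gain or loss fitted bidirectionally against DMSO. Human HepG2 liver cells, transiently transfected CIS reporter constructs, 24 h exposure.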

The target of test [6] is Hepatocyte nuclear factor 3-beta (Homo sapiens) (UniProt Q9Y261). Briefly: ATG_FoxA2_CIS: Attagene CIS-FACTORIAL HepG2 Assay for human Forkhead box A2 (FOXA2) (AID 2282942). To be noted: HepG2 cis-reporter transcription factor activity, 24 h; actives raise or lower the signal. The essentials: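 Endogenous transcription factor activity is captured via cis-element-driven reporter transcripts in transfected HepG2. Total RNA taken at 24 h post-dosing; labelled RT-PCR products resolved by capillary electrophoresis. Gain or loss fitted versus DMSO.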

A short description of test [7]: ATG_FoxO_CIS: Attagene CIS-FACTORIAL HepG2 Assay for human Forkhead box O (FoxO) (AID 2282943). To be noted: HepG2 Attagene cis-reporter, FoxO element, mRNA; actives raise or lower the signal. The essentials: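 HepG2 cells transiently transfected with cis-element-driven reporter units report endogenous FoxO activity. After 24 h chemical exposure, reporter mRNA quantified by RT-PCR, fluorescent labeling, HpaI digestion and capillary electrophoresis; bidirectional fit versus DMSO.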

Test [8] in a line: ATG_GATA_CIS: Attagene CIS-FACTORIAL HepG2 Assay for human GATA Binding Protein (AID 2282944). To be noted: HepG2 GATA cis-element reporter, Attagene multiplex mRNA; actives raise or lower the signal. The essentials:
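Transfected cis-reporter HepG2 cells were treated with chemicals for 24 hours. Total RNA was then converted to cDNA, amplified with reporter-specific primers and analysed by fluorescent capillary electrophoresis, using DMSO-treated wells as baseline.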

The nature of test [9]: ATG_GLI_CIS: Attagene CIS-FACTORIAL HepG2 Assay for human Zinc Finger Protein GLI1 (AID 2282945). To be noted: HepG2, Attagene cis-factorial reporter mRNA, GLI element; actives raise or lower the signal. The essentials:
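Transiently transfected HepG2 cells report endogenous transcription factor activity via cis-element-driven reporter units. After 24 h compound exposure, reporter mRNA was measured by RT-PCR with capillary electrophoresis; bidirectional fitting against DMSO baseline.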

Test [10] can be described thus: ATG_GRE_CIS: Attagene CIS-FACTORIAL HepG2 Assay for human Glucocorticoid Response Elements (GRE) (AID 2282947). To be noted: HepG2 GRE cis-reporter, Attagene multiplex mRNA; actives raise or lower the signal. The essentials: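 Read-out: fluorescent reporter-transcript fragments separated by capillary electrophoresis after RT-PCR. Transiently transfected HepG2 cells carrying cis-element-driven reporter units were dosed for 24 h; gain or loss of signal fitted against DMSO control.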

Test [11] can be described thus: ATG_ISRE_CIS: Attagene CIS-FACTORIAL HepG2 Assay for human Interferon Regulatory Factor 1 (IRF1) binding to an Interferon-Stimulated Response Element (ISRE) (AID 2282948). To be noted: HepG2 ISRE cis-reporter (Attagene), mRNA transcription readout; actives raise or lower the signal. The essentials:
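Endogenous transcription factor activity read as reporter transcript abundance via RT-PCR and capillary electrophoresis. HepG2 cells transiently transfected, 24 h chemical exposure. Gain or loss fitted against DMSO baseline.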

Test [12] can be described thus: ATG_M_32_CIS: Attagene CIS-FACTORIAL HepG2 Assay for M32 Transcription Factor (Internal Marker) (AID 2282949).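 Further: background control marker of the multiplexed CIS panel rather than a real target.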 To be noted: HepG2 Attagene cis-factorial M32 reporter, mRNA; actives raise or lower the signal. The essentials: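 Using DMSO as baseline, bidirectional curve fits were applied to reporter mRNA signals. These came from transiently transfected HepG2 cells exposed for 24 h, with RNA analysed by RT-PCR, FAM primer extension, HpaI digestion and CE.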

Test [13] can be described thus: ATG_M_06_CIS: Attagene CIS-FACTORIAL HepG2 Assay for M06 Transcription Factor (Internal Marker) (AID 2282950). To be noted: HepG2 Attagene CIS-FACTORIAL M06 internal marker reporter; actives raise or lower the signal. The gist of the method:
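Cells (HepG2, transiently carrying cis-driven reporter units) receive chemical for 24 h before RNA isolation. Reporter cDNA is PCR-amplified, FAM-labelled by primer extension, HpaI-digested and sized on a capillary analyser.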

The target in test [14] is Hypoxia-inducible factor 1-alpha (Homo sapiens) (UniProt Q16665). Kind of test: ATG_HIF1a_CIS: Attagene CIS-FACTORIAL HepG2 Assay for human Hypoxia Inducible Factor 1 (HIF1A) (AID 2282951). To be noted: HepG2 Attagene cis-factorial HIF1a reporter transcription; actives raise or lower the signal. The gist of the method: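 Activity is fitted in both directions relative to DMSO. Reporter transcripts are read by RT-PCR, fluorescent primer extension and capillary electrophoresis after 24 h chemical treatment. The cells are HepG2 carrying transiently transfected cis-element-driven reporter units responding to endogenous factors.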

Test [15] has as its target Hepatocyte nuclear factor 6 (Homo sapiens) (UniProt Q9UBC0). Briefly: ATG_HNF6_CIS: Attagene CIS-FACTORIAL HepG2 Assay for human Hepatocyte Nuclear Factor 6 (HNF6) (AID 2282952). To be noted: HepG2 Attagene cis-factorial HNF6 reporter transcription; actives raise or lower the signal. The gist of the method: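 First, HepG2 cells were transfected with the multiplexed cis reporter library and dosed with chemical for 24 h. Next, RNA was reverse-transcribed, PCR-amplified and fluorescently labelled. Finally, HpaI-digested fragments were read by capillary electrophoresis.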

Test [16] addresses Heat shock factor protein 1 (Homo sapiens) (UniProt Q00613). Kind of test: ATG_HSE_CIS: Attagene CIS-FACTORIAL HepG2 Assay for human Heat Shock Transcription Factor 1 (HSE) (AID 2282953). To be noted: HepG2 HSE cis-reporter, Attagene RNA transcription; actives raise or lower the signal. The gist of the method:
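Liver-derived HepG2 cells carry transiently introduced multiple reporter units governed by cis promoters. Reporter RNA measured 24 h post-dose through reverse transcription, PCR amplification, fluorescent labelling and capillary electrophoresis, normalised to DMSO.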

A short description of test [17]: ATG_MRE_CIS: Attagene CIS-FACTORIAL HepG2 Assay for human Metal Responsive Element (MRE) (AID 2282954). To be noted: HepG2 MRE cis-reporter transcription, Attagene multiplex; actives raise or lower the signal. The essentials:
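RT-PCR/capillary electrophoresis readout of reporter mRNA, 24 h post-dosing, in HepG2 cells transfected with multiplexed cis-regulated reporter constructs. Gain or loss of signal fitted bidirectionally against DMSO baseline.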

For test [18], the target named is Paired box protein Pax-6 (Homo sapiens) (UniProt P26367). Kind of test: ATG_Pax6_CIS: Attagene CIS-FACTORIAL HepG2 Assay for human Paired Box 6 (PAX6) (AID 2282956). To be noted: HepG2 CIS-FACTORIAL PAX6 reporter transcription, RNA readout; actives raise or lower the signal. The essentials: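 Read-out is reporter transcript level, measured by RT-PCR with fluorescent primer extension and capillary electrophoresis after 24 h dosing of transfected HepG2 cells. Activity in either direction fitted relative to DMSO control.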

Test [19] addresses Bile acid receptor (Homo sapiens) (UniProt Q96RI1). Kind of test: ATG_IR1_CIS: Attagene CIS-FACTORIAL HepG2 Assay for human Nuclear Receptor Subfamily 1 Group H Member 4 (NR1H4), IR1 submotif (AID 2282946). To be noted: IR1 reporter transcription, actives raise or lower the signal. The gist of the method: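 Fluorescence of capillary-separated, HpaI-digested RT-PCR reporter products gave IR1-element mRNA induction in HepG2 cells 24 h after dosing. Endogenous transcription factors drove the cis-regulated reporters; activity was fitted bidirectionally against DMSO.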

Test [20] can be described thus: ATG_PBREM_CIS: Attagene CIS-FACTORIAL HepG2 Assay for human Phenobarbital-responsive Enhancer Module (PBREM) (AID 2282955). To be noted: HepG2 PBREM cis-reporter, Attagene multiplexed transcription; actives raise or lower the signal. The essentials: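 Endogenous transcription factor activity was read from reporter transcripts in transiently transfected human HepG2 liver cells after 24 h dosing. RT-PCR products were fluorescently labelled, HpaI-cut and sized by capillary electrophoresis; activity fitted bidirectionally against DMSO baseline.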

Chain of Hepatocyte nuclear factor 3-beta (Homo sapiens) (Q9Y261 whole entry, looked up): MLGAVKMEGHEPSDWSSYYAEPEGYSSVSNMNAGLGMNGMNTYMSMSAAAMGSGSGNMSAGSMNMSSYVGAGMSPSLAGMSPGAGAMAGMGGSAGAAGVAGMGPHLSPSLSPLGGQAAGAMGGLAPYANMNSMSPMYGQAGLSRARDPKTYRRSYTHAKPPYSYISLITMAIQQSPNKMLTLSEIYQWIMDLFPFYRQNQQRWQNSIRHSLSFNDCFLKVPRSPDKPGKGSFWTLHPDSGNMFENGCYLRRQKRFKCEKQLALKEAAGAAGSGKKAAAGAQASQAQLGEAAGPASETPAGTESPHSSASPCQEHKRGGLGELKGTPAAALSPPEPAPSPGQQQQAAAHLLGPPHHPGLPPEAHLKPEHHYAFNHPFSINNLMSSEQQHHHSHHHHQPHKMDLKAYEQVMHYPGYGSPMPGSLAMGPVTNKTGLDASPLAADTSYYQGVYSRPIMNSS
Chain of Paired box protein Pax-6 (Homo sapiens) (P26367 whole entry, looked up): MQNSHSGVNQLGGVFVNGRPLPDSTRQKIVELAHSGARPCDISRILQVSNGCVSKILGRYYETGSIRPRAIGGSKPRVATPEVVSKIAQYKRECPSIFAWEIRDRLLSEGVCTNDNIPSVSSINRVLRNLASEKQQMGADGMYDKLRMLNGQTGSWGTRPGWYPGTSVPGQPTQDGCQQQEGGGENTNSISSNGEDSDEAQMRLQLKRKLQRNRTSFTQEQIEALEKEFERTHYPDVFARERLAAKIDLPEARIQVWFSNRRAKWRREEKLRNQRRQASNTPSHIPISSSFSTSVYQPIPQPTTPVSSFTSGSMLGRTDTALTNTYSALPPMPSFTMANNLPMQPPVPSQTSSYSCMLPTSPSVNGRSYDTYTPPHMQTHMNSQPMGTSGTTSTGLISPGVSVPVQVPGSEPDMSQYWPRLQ
Chain of Heat shock factor protein 1 (Homo sapiens) (Q00613 whole entry, looked up): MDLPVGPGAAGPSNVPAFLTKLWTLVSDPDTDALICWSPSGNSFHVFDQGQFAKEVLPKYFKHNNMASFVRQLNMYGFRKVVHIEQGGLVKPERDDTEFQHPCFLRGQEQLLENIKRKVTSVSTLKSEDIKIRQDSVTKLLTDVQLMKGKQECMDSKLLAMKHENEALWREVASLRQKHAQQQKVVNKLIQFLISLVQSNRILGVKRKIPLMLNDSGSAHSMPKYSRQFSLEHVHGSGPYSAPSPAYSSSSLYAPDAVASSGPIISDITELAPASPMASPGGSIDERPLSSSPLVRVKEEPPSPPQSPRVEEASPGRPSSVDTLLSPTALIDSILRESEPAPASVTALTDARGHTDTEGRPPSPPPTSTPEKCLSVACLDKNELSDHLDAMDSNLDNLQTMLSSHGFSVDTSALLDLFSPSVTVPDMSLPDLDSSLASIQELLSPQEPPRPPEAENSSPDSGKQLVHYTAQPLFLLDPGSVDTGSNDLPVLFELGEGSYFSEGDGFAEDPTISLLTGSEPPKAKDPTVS
Chain of Hepatocyte nuclear factor 6 (Homo sapiens) (Q9UBC0 whole entry, looked up, the tested form may be a part): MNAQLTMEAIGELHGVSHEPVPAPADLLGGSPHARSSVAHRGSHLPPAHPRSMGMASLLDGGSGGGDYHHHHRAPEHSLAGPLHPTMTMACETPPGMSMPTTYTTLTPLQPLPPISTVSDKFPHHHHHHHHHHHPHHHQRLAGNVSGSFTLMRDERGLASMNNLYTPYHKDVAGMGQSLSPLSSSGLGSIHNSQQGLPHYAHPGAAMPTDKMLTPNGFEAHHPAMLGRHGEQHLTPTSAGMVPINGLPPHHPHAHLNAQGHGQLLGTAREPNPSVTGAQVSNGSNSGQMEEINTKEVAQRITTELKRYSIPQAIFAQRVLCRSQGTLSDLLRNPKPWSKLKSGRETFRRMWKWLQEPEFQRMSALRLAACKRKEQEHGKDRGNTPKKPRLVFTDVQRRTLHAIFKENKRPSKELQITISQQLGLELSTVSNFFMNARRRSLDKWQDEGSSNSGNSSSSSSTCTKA
Chain of Hypoxia-inducible factor 1-alpha (Homo sapiens) (Q16665 whole entry, looked up): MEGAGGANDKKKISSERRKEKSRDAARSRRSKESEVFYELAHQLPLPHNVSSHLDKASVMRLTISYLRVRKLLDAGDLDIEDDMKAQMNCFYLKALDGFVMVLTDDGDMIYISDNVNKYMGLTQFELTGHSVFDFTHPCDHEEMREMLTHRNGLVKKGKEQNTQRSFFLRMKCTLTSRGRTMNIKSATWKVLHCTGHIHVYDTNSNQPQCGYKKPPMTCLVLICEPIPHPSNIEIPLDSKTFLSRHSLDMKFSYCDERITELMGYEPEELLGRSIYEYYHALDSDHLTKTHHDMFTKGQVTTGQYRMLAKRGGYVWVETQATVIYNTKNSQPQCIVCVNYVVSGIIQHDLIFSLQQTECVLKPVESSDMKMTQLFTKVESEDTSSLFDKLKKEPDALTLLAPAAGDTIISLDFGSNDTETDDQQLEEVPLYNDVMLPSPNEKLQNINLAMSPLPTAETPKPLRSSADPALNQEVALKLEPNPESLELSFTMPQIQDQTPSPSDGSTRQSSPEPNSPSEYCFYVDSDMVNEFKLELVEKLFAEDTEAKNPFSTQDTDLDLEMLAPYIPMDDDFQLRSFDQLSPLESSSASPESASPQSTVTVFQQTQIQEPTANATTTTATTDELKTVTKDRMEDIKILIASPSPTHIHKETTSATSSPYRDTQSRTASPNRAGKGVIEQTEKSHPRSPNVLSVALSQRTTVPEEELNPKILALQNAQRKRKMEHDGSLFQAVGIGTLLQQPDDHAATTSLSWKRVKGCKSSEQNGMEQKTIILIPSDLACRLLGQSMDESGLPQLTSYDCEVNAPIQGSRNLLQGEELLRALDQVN
Chain of Bile acid receptor (Homo sapiens) (Q96RI1 whole entry, looked up): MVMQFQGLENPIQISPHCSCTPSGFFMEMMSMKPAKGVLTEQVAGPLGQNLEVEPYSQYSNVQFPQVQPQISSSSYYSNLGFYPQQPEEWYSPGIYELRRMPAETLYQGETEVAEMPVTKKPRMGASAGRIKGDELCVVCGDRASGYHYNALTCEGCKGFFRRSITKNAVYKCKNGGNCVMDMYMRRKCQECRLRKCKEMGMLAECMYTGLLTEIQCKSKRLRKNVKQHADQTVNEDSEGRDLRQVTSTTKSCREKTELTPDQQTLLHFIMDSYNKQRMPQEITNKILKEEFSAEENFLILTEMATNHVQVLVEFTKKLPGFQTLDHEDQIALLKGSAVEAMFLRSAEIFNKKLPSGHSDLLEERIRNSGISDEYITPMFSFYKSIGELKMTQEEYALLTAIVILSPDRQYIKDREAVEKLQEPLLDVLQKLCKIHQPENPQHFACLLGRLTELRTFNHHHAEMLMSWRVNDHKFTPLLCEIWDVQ

For the compound `O=NN1CCOCC1`, the outcome in test [1], in test [2], in test [3], in test [4], in test [5] and in [6] was inactive. Besides, the call in test [7], in test [8], in [9], in test [10], in [11] and in [12] was inactive. For the same compound, the call in test [13], in [14], in [15], in test [16], in test [17] and in test [18] was inactive.
Turning to `C#CCOC(=O)/C=C(C)/C=C/CC(C)CCCC(C)C` (stereo not given), the result in test [1], in test [2], in [3], in test [4], in [5] and in test [6] was inactive. For the same compound, the call in test [8], in test [9], in [19], in test [10], in test [11] and in [13] was inactive. In addition, the result in [14], in test [15], in test [16], in test [17], in test [20] and in [18] was inactive.
For the compound `CCCCN(CCCCO)N=O`, the result in [1], in [2], in test [3], in [5], in test [6] and in test [7] was inactive. Besides, the result in test [9], in [10], in test [12], in test [13], in [14] and in [15] was inactive. Further, the compound was called inactive in [16], in test [17], in [20] and in test [18]. The AC50 – broadly, the concentration at which the activity in the assay is half-maximal – in test [4] was 3.06 µM (active).
For the compound `C=C(C)C(=O)OCCCCOC(=O)C(=C)C`, the call in test [1], in test [2], in test [3], in [4], in [5] and in [6] was inactive. The compound was called inactive in [7], in [8], in test [9], in [10], in test [12] and in test [14]. The call in [15], in test [16], in [17], in test [20] and in [18] was inactive.
